{
  "source": "the supplement of paper PMC11417369",
  "note": "± gives the standard deviation of the averaged measurements. Over roughly 25,000 sequences, “ln(normalized median fluorescence intensity)” has its median near 8.9; the highest 2% begin near 10. This is one part of a sample in which the highest values are shown more often than they occur.",
  "data": [
    {"system": "PfAP2-LT AP2 domain (GST-tagged)", "assay": "gcPBM binding intensity (ln(normalized median fluorescence intensity)); higher = stronger DNA binding", "method_in_brief": "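An Agilent 4 × 180k array of primer-extended double-stranded 36-bp intergenic genomic probes, with negative controls, was incubated for 1 h with GST-tagged P. falciparum DNA-binding domains expressed in E. coli. Alexa488 anti-GST antibody detected bound protein, scanned at 488 nm. Binding intensity is the highest Masliner-normalised natural-log median intensity across replicate spots of either probe orientation.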", "values": [
      {"sequence": "TTTTCTATATAACAACGTACATTTATTATATTATAA [XGTACX_site6148]", "gcPBM binding intensity (ln)": "8.49 ± 0.45"},
      {"sequence": "TAAAAAGGAAGACACACACACACATATATAAATATA [CACACA_site7657]", "gcPBM binding intensity (ln)": "10.2 ± 0.34"},
      {"sequence": "GAGAAAAATAAATACACACACATAAATAAATACATA [CACACA_site5102]", "gcPBM binding intensity (ln)": "9.74 ± 0.42"},
      {"sequence": "AAAAAAAAAAGACACACACACACATACACATACATA [CACACA_site7362]", "gcPBM binding intensity (ln)": "9.97 ± 0.071"},
      {"sequence": "ACATACACATATACATGTACATATATATATATATAT [XGTACX_site5082]", "gcPBM binding intensity (ln)": "9.68 ± 0.3"},
      {"sequence": "AAAAAACACGGACACACACACATATACATACATACA [CACACA_site5470]", "gcPBM binding intensity (ln)": "9.98 ± 0.41"},
      {"sequence": "TTATATTCTTTTCTCTTTCTACTTTTTTTTTTTTTT [XGTACX_negctrl_site317]", "gcPBM binding intensity (ln)": "8.45 ± 0.69"},
      {"sequence": "TATATATATATATATACACACATACAGATATATATT [CACACA_site4629]", "gcPBM binding intensity (ln)": "9.5 ± 0.38"},
      {"sequence": "TCTTTTTTTTTTACTAGTACTTAAAAAAAAAATATG [XGTACX_site4395]", "gcPBM binding intensity (ln)": "8.28 ± 0.55"},
      {"sequence": "TTATAAAAAGAACAATTAAAAAAAAATAAAATAAAA [XGTACX_negctrl_site398]", "gcPBM binding intensity (ln)": "8.4 ± 0.63"},
      {"sequence": "GGATATATTATATGTACACACACATATAAGGGATTA [CACACA_site7884]", "gcPBM binding intensity (ln)": "9.34 ± 0.31"},
      {"sequence": "TTTTGAAAGTTTTTGTGTCCACATATATTTATATAT [XGTACX_site6563]", "gcPBM binding intensity (ln)": "8.94 ± 0.44"},
      {"sequence": "TAAAAAAAAAAAAATACACACACACCGATATATATA [CACACA_site8498]", "gcPBM binding intensity (ln)": "9.76 ± 0.19"},
      {"sequence": "TAATATATATTATTATGTACATATATTGATTCCTTG [XGTACX_site6830]", "gcPBM binding intensity (ln)": "8.85 ± 0.47"},
      {"sequence": "TGGGAATAAAAACACACACACACACCGATATATATA [CACACA_site5875]", "gcPBM binding intensity (ln)": "10.1 ± 0.41"},
      {"sequence": "TTAAATAGCTGTAATTGTACAAATAAATACATAAAT [XGTACX_site3097]", "gcPBM binding intensity (ln)": "8.82 ± 0.38"},
      {"sequence": "AAAAAATCACGACACACACACACACTAAAAAAAAAA [CACACA_site6792]", "gcPBM binding intensity (ln)": "10.1 ± 0.2"},
      {"sequence": "TTTGAATACTGAATGGTGCAAATTGTTCTCCCCATG", "gcPBM binding intensity (ln)": "8.67 ± 0.57"},
      {"sequence": "AGCACAAGCACAAGCACACATTTATATATAAATACA [CACACA_site4642]", "gcPBM binding intensity (ln)": "9.1 ± 0.47"},
      {"sequence": "TACTCAAAAATTAATTAGCATAATATATATAAAAAT [GTGCAC_negctrl_site613]", "gcPBM binding intensity (ln)": "8.49 ± 0.45"},
      {"sequence": "AACAATCAAATAGACACACACACACCCAAACATAAA [CACACA_site2757]", "gcPBM binding intensity (ln)": "10.1 ± 0.11"},
      {"sequence": "GAATAATATGGACATACACACATATACATACATATA [CACACA_site2114]", "gcPBM binding intensity (ln)": "9.27 ± 0.39"},
      {"sequence": "ATATATATATGAATCACACACAAAAAATATAGAGAT [CACACA_site3913]", "gcPBM binding intensity (ln)": "9.51 ± 0.41"},
      {"sequence": "AAAATTATATGTAATTGTACGGAATTATATACGCAA [XGTACX_site2048]", "gcPBM binding intensity (ln)": "8.72 ± 0.41"},
      {"sequence": "ATATATATATTTTTATGAGGCATAAGTAATATTTTT [TGCATGCA_negctrl_site317]", "gcPBM binding intensity (ln)": "8.53 ± 0.4"},
      {"sequence": "AAAGTATTCTTTACACGTACATATATATAAATATAA [XGTACX_site7557]", "gcPBM binding intensity (ln)": "8.59 ± 0.33"},
      {"sequence": "AAAAAAAGAAAAAAAACACACACAAATATAAATAAA [CACACA_site8309]", "gcPBM binding intensity (ln)": "9.46 ± 0.39"},
      {"sequence": "TTATTACATAACAATATACACACTATTGATTAAAGA [CACACA_site2933]", "gcPBM binding intensity (ln)": "8.68 ± 0.39"},
      {"sequence": "TATATATTCATATGTTGTACATAAATACAAATAAGA [XGTACX_site5602]", "gcPBM binding intensity (ln)": "8.69 ± 0.44"},
      {"sequence": "AAGAAAAGAAACAAAAAAAAAAAGAAATAAAAGGAA [TGCATGCA_negctrl_site171]", "gcPBM binding intensity (ln)": "8.61 ± 0.62"},
      {"sequence": "AATAATATATATTGTACACACAAAATGGGAAAAAAA [CACACA_site5100]", "gcPBM binding intensity (ln)": "9.1 ± 0.33"},
      {"sequence": "TATAAATAAAAACACACACACACATATATATATATA [CACACA_site2268]", "gcPBM binding intensity (ln)": 10.2},
      {"sequence": "TATTTTTATTTTACATTATTTGTTTATAATTCTTAA [CACACA_negctrl_site1358]", "gcPBM binding intensity (ln)": "8.53 ± 0.57"},
      {"sequence": "CATACACCCGGACACACACACACACCCATATATAAT [CACACA_site4494]", "gcPBM binding intensity (ln)": "10 ± 0.35"},
      {"sequence": "TAAACAGACATATAAACACACATACATACATACATA [CACACA_site7215]", "gcPBM binding intensity (ln)": "9.41 ± 0.32"},
      {"sequence": "TATATATATATATATATATATATATATGTGTATGTA [TGCATGCA_negctrl_site255]", "gcPBM binding intensity (ln)": "10.2 ± 0.26"},
      {"sequence": "ACAGTTTGTCTGAGTAGTACATAAATACTTGAAAGG [XGTACX_site7792]", "gcPBM binding intensity (ln)": "8.79 ± 0.45"},
      {"sequence": "AAAAAAAAAAAAAAAACACACATTTGAAGAAAAAAA [CACACA_site7389]", "gcPBM binding intensity (ln)": "8.58 ± 0.51"},
      {"sequence": "AAAAAAAAAAAAAATATATATATATATATATATATA [CACACA_negctrl_site540]", "gcPBM binding intensity (ln)": "10.1 ± 0.25"},
      {"sequence": "TTAATACCCAGACACACACACACAAAATAAAATACA [CACACA_site7968]", "gcPBM binding intensity (ln)": "10.1 ± 0.48"},
      {"sequence": "ATAATACCCAAGCACACACACACACCGATATATATA [CACACA_site8344]", "gcPBM binding intensity (ln)": "10.4 ± 0.2"},
      {"sequence": "AAAAATAAATTTAGTTGTACTTTATTATTTTAAATA [XGTACX_site3067]", "gcPBM binding intensity (ln)": "8.28 ± 0.37"},
      {"sequence": "TATATACATATATACACACACATATATATATATATA [CACACA_site2805]", "gcPBM binding intensity (ln)": "9.905 ± 0.0071"},
      {"sequence": "AAATAACATAATAAGGGTACATTAATTTCGATAATG [XGTACX_site835]", "gcPBM binding intensity (ln)": "8.77 ± 0.4"},
      {"sequence": "TAAAAGGATACATATACACACATATATATATATATA [CACACA_site2791]", "gcPBM binding intensity (ln)": "9.72 ± 0.13"},
      {"sequence": "CTTTTTTGTTAAAGTGTGCGCAATAGTTATAGACTT [GTGCAC_site9670]", "gcPBM binding intensity (ln)": "8.87 ± 0.38"}
    ]}
  ]
}
